# VACV mCherry inh – vaccinia inhibition (mCherry reporter) | Vaccinia virus mCherry reporter infection, fluorescence | Potency, µM (doses to about 36.5 µM), inactives show at the top dose activity change, negative = inhibition, most hits filed as inhibitors | hit rate 0.63% among 310,000 | AID 720579; calls by dose curve; tested in A549 cells; note: potency is the fitted concentration of half-maximal effect; nearly all actives have a fitted effect of over 35% in size
# VACV Venus inh – inhibitors of vaccinia virus (Venus reporter). Vaccinia virus Venus reporter expression, fluorescence. Potency, µM (top dose mostly 36.5 µM), for inactives: top-dose activity change, negative = inhibition, hits mostly inhibitors. hit rate 0.46% among 330,000. AID 720580; calls by dose curve; tested in A549 cells; note: potency is the fitted concentration of half-maximal effect; nearly all actives have a fitted effect of over 30% in size
# FMDV antiviral – foot and mouth disease virus antiviral activity. FMDV antiviral cell-based qHTS. Potency, µM (series often up to 57.9 µM), for the others: top-dose activity change, negative = inhibition, actives largely listed as inhibitors. hit rate 1.2% among 410,000; calls by dose curve; tested in HEK293T cells; note: read-out not given here; potency is the fitted concentration of half-maximal effect; nearly all actives have a fitted effect of over 45% in size
# HCV inh – HCV inhibition | Huh7.5.1 HCVcc-Cre infection, luciferase reporter, 44 h | Potency, µM (top dose mostly 41.8 µM), for the others: at the highest dose activity change, negative = inhibition, actives largely listed as inhibitors | hit rate 3.4% among 340,000 | AID 651820; active = well fitted inhibition curve with a large enough effect; inconclusive = small, poorly fitted or top-dose-only effect, or another doubt; inactive = no such curve, though single readings can be large or run the other way; note: potency is the fitted concentration of half-maximal effect
#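 A cell-based infection assay in which seeded cells (1,000 per well) receive test compound after 4 h, are inoculated with HCVcc-Cre at approximately 0.5 moi, and are incubated 44 h before luminescence detection.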
# HCMV inh – inhibitors of human cytomegalovirus; hit rate 4.5% among 410,000; HFF cells, HCMV-luciferase reporter, 72 h; hits give low values; activity change, negative = inhibition, % at 57.5 µM; in the data active = activity change below about -60%; inconclusive = no clear call, values can overlap the other calls; inactive = above about -39%
#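 HFF cells seeded 16 h at 37C, treated with compounds, infected with luciferase-reporter HCMV at MOI 1 PFU/cell; luciferase read at 72 h post infection, normalized to buffer-only and Salinomycin controls.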
# * marks the source's active call; other numbers are inactive results; i = inactive; ? = inconclusive; . = no result shown; ! = repeats disagree; [ ] = dose if it differs, or a comment. Only some compounds are listed: those with a hit (about 7.3% of all), similar ones and a draw of the others. % is set by controls: 0 for no effect and ±100 for the full control effect.
SMILES,VACV mCherry inh,VACV Venus inh,FMDV antiviral,HCV inh,HCMV inh
C/C(=N\NC(=O)c1cc(C2CC2)nc2ccccc12)c1ccc(C)s1,?,?,8%,-6%,-4
Cc1nc([N+](=O)[O-])c(Br)n1CC(=O)c1cccc([N+](=O)[O-])c1,?,?,32µM*,-27%,12
O=C(O)C1(Nc2ccccc2Cl)CCCC1,-3%,-11%,9%,13%,-20
Cc1ccc(C)c(NC(=O)CN(C)C(=O)c2ccccc2OCc2ccccc2Cl)c1,-25%,-15%,-17%,?,?
COc1ccc(C(=O)N2CCC3(CCCN(Cc4ccccc4OC)C3)CC2)cc1,.,.,-4%,.,.
CN(CC(=O)Nc1cccc(F)c1)C(=O)c1cccc(S(=O)(=O)N2CCN(c3ccccc3)CC2)c1,?,?,?,?,-77*
CCCCN(CCCC)c1nc2ccccc2nc1C(C#N)C(=O)NCCCOC (configuration not stated),.,4%,-9%,6%,-39
CCOC(=O)C1=CCN(S(=O)(=O)c2ccc(Cl)cc2)C1c1cccc(C)c1 (configuration not stated),18%,4%,-27%,.,-87*
Cc1ccccc1C(=O)N1CCN(c2ccc(NC(=O)c3cccc(OC(C)C)c3)cc2)CC1,-17%,-6%,16µM*,?,-3
Cc1cccc2sc(N(CCN(C)C)C(=O)/C=C/c3cccs3)nc12,-26%,?,?,?,-77*
NC(=O)c1cc(N)ccc1N1CCCCC1,-2%,-4%,12%,11%,-61*
COc1cc(/C=N/NC(=S)Nc2cccc(Cl)c2C)ccc1OCC(=O)N1CC(C)OC(C)C1 (configuration not stated),-21%,-28%,?,11µM*,-33
c1ccc(-c2oc3ncnc(NCCCN4CCOCC4)c3c2-c2ccccc2)cc1,.,.,?,5.6µM*,-20
Cc1[nH]c2ccccc2c1C(=O)CSC(=S)N(C)C,i,-5%,15%,5%,-34
c1ccc(-c2n[nH]c(-c3ccccn3)n2)cc1,?,-19%,18%,-2%,58
O=C(Nc1cc(S(=O)(=O)N2CCCCC2)ccc1N1CCCCC1)C1CC1,.,.,-10%,-24%,-61*
CN(C)CCC(c1ccc(Cl)cc1)c1ccccn1 (configuration not stated),-2%,-19%,-7%,?,-16
CC(=O)c1ccc(C(=O)Nc2ccc(N3CCOCC3)cc2)cc1,.,-6%,-15%,-9%,16
O=C(c1ccc(CNS(=O)(=O)c2ccccc2)cc1)N1CCN(Cc2ccccc2)CC1,-3%,-25%,?,11µM*,-76*
CCOc1ccc(Oc2ccccc2NC(=O)CCc2nc3ccccc3c(=O)[nH]2)cc1,?,-29%,-30%,.,54
COC(=O)CCc1ccc(OCC(O)CNC(C)C)cc1 (configuration not stated),i,-18%,-11%,9%,-64*
O=C(Cc1n[nH]c(=O)c2ccccc12)OCC(=O)c1ccc(F)cc1,-9%,1%,-22%,5%,16
CCOCCCNC(=O)c1cc2c(=O)[nH]c3ccccc3c2n1C,-7%,-12%,-3%,.,-4
O=C(CSc1ccc(F)cc1)Nc1ccccc1Br,-14%,-1%,46%,-28%,-61*
Cc1[nH]n(-c2ccccc2)c(=O)c1N=Nc1c(O)cc(S(=O)(=O)N(C)C)c2ccccc12,?,?,13µM*,?,-99*
SMILES,VACV mCherry inh,VACV Venus inh,FMDV antiviral,HCV inh,HCMV inh
O=C(Cn1nc(-c2nn(CC(=O)c3ccccc3)c3[n+]2CCCCC3)[n+]2c1CCCCC2)c1ccccc1,i[7.34 µM],0%[7.34 µM],0%,10%,24
CC(=O)Nc1ccc(NC2=Nc3ccccc3N3C2=Nc2c(c(C)nn2-c2ccccc2)C3c2ccccc2)cc1 (configuration not stated),?,?,10µM*,1%,-99*
COc1cc(C(=S)N2CCN(C(c3ccccc3)c3ccccc3)CC2)cc(OC)c1O,.,.,-34%,11µM*,-27
Cc1occc1C(=O)O/N=C(\N)c1ccc(Cl)cc1,i,-14%,34%,-4%,0
COC(=O)c1cc(S(=O)(=O)N2CCN(c3ccccc3)CC2)c[nH]1,-8%,-12%,0%,1%,-6
CC(=O)c1ccc(NC(=O)CCCSc2nc(-c3ccco3)cc(C(F)(F)F)n2)cc1,-23%,-18%,-28%,.,-6
Cc1ccccc1-n1ncc2c(SCC(=O)NCc3cccs3)ncnc21,-26%,?,0%,22µM*,-36
CCC1Oc2ccc(C)cc2N(CC(=O)N(Cc2ccc(C)o2)C2CCCC2)C1=O (configuration not stated),-12%,-2%,22µM*,?,26
N#Cc1ccccc1OCC(O)CNCCNC(=O)Nc1ccccc1 (configuration not stated),i,-15%,-1%,.,.
NC(=O)c1ccc(NC(=O)COC(=O)CCN2C(=O)c3ccccc3C2=O)cc1,-10%,-4%,-6%,23%,-22
COc1ccc(/C=C2\CCc3ccccc3C2=O)cc1O,11µM*,?,?,-9%,20
Cc1nonc1OCCCNc1ccc([N+](=O)[O-])cc1Cl,-11%,-6%,36%,10%,-78*
CCOC(=O)C1=CC[C@@H](c2cccc(Br)c2)N(S(=O)(=O)c2ccc(F)cc2)[C@H]1c1cccc(Cl)c1,?,-9%,-2%,.,-74*
CCOC(=O)[C@]12Cc3ccccc3[C@H]1N(CCC(=O)OC)C(=O)c1cc(OC)ccc12,-7%,-12%,28µM*,.,-99*
Cc1csc2nc(COc3ccc(NC(=O)COc4ccc(F)cc4)cc3)cc(=O)n12,-7%,-12%,-10%,.,-20
Cc1ccc(NC(=S)N/N=C/c2ccc([N+](=O)[O-])s2)cc1,10µM*,?,?,?,-74*
CCN([C@H](CO)CC(C)C)S(=O)(=O)c1ccccc1,-27%,-10%,-7%,31%,5
Cc1nn(C)c(C)c1NC(=O)CCCSc1nc(-c2ccco2)cc(C(F)(F)F)n1,.,?,?,2.2µM*,?
CCc1ccc(C(=O)c2cn(CC(=O)NCCc3ccccc3)c3nc(C)ccc3c2=O)cc1,-7%,-12%,-5%,.,-1
Cc1ccc(NC(=S)N(CCCN2CCCC2)Cc2cccn2Cc2ccc(Cl)cc2)cc1C,?,-13%,?,?,-25
CCOc1ccc(C(=O)N2CCC(C(=O)c3ccc4c(c3)OCCO4)CC2)cc1,.,.,-24%,10µM*,?
Cc1ccc(Nc2nc(CSc3nnc(-c4cccnc4)n3-c3ccccc3C)cs2)cc1,?,-21%,-13%,32µM*,4
COc1ccc(C(=O)NC(=S)Nc2ccccc2N2CCOCC2)cc1Br,0%,-8%,0%,16µM*,-11
Cc1cccc(Cl)c1N=CN1c2ccccc2-n2cccc2C1CCc1ccccc1 (configuration not stated),.,.,.,.,8
COC(=O)c1[nH]c2ccc(C)cc2c1NC(=O)CN1CCN(c2ccc(F)cc2)CC1,?,-14%,25µM*,?,-83*
Cc1cccc(CN2C(=O)c3ccccc3Sc3ccc(C(=O)NCCCN4CCOCC4)cc32)c1,-23%,-14%,-11%,-10%,-64*!
COc1cccc(-c2csc(N3CCN(C(=S)Nc4ccc(Cl)cc4)CC3)n2)c1,?,-27%,.,13µM*,33
